Compound activity (PubChem BioAssay)
EPAC1 antagonist – EPAC1 (human) antagonism | Potency, µM (titrated, usually from 115 µM), without a hit: top-dose activity change, negative = inhibition, most hits filed as inhibitors | EPAC1 GEF assay, Rap1b-BODIPY-GDP exchange fluorescence | AID 720709 | O95398 | 360,000 compounds, 0.14% hits;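 further: plate controls were vehicle for no effect and positive control for full effect; nearly all actives have a fitted effect of over 50% in size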
Target sequence (O95398 whole entry, looked up): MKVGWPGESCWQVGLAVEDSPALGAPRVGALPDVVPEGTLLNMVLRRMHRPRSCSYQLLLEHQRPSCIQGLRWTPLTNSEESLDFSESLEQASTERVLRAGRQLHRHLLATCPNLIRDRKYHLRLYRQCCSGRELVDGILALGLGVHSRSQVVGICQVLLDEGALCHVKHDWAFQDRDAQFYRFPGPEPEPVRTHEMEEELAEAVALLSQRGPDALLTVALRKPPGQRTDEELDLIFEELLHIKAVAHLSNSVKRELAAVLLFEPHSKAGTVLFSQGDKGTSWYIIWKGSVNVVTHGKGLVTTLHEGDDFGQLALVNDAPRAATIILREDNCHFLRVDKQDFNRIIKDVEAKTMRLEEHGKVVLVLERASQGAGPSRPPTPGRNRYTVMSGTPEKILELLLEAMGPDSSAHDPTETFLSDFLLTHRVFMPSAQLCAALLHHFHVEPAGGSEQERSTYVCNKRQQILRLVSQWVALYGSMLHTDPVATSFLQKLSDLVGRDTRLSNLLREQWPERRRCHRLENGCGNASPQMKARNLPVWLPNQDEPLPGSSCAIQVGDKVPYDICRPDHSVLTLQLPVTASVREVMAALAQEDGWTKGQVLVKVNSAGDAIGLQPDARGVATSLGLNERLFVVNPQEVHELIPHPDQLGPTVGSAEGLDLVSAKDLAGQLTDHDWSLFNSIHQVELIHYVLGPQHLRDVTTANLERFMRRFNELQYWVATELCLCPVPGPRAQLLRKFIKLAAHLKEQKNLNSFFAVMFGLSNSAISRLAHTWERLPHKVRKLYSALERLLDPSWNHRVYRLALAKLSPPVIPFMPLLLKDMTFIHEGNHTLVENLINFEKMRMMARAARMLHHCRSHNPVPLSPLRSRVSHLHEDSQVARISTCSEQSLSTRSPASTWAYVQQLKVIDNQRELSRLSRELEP
EPAC2 agonist – EPAC2 (human) agonism; 360,000 compounds, 0.079% hits; Q8WZA2; EPAC2 activation, biochemical qHTS; response scale: 100% = 6.5 mM cAMP response; Potency, µM (titrated, usually from 154 µM), for inactives: at the highest dose activation, actives largely listed as activators; further: nearly all actives have a fitted effect of over 50% in size
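qHTS, titration series. 100 nM EPAC2 / 250 nM Rap1B-BODIPY-GDP / 50 uM GDP; RT; ex 480/em 540 nm, 5-min reads to 30 min. Norm. to 6.5 mM cAMP = activation.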
EPAC1 ag – EPAC1 (human) agonism | O95398 | EPAC1 agonist qHTS, biochemical assay; response scale: 100% = response to 6.5 mM cAMP | Potency, µM (highest dose often 154 µM), inactives show at the highest dose activation, most hits filed as activators | 360,000 compounds, 0.073% hits; further: nearly all actives have a fitted effect of over 60% in size
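Nucleotide exchange assay: 100 nM EPAC1 with 250 nM Rap1B loaded with BODIPY-GDP and 50 uM GDP, room temperature. Fluorescence (480/540 nm) read every 5 min for 30 min; signal change normalized to 6.5 mM cAMP as full agonist.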
EPAC2 antagonist – antagonists of human EPAC2 | Q8WZA2 | Potency, µM (top dose mostly 114 µM), without a hit: at the top dose activity, negative = inhibition, actives largely listed as inhibitors | 360,000 compounds, 0.18% hits | EPAC2 GEF exchange of Rap1B-BODIPY-GDP, fluorescence; further: on the % scale 0 is the no-effect control and ±100 the full control effect; nearly all actives have a fitted effect of over 45% in size
USP1 inh – USP1/UAF1 (human) deubiquitinase inhibition; O94782; recombinant USP1/UAF1, Ub-Rhodamine cleavage fluorescence; Potency, µM (series often up to 57.1 µM), for inactives: at the highest dose activity change, negative = inhibition, most hits filed as inhibitors; 390,000 compounds, 0.23% hits; AID 743255; further: on the % scale 0 is the no-effect control and ±100 the full control effect; nearly all actives have a fitted effect of over 60% in size
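High-throughput fluorogenic screen: 1nM USP1/UAF1 complex, Ub-Rho substrate 150nM final, 50mM HEPES pH 7.8 with 0.5mM EDTA, 0.1 mg/ml BSA, 1mM TCEP and 0.01% Tween-20.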
Numbers without * were called inactive; ? = inconclusive; · = no result shown; [ ] = dose if it differs, or a comment. Hits are enriched below; roughly 0.49% of the tested compounds scored in any of these assays. The call rests on the fitted dose curve; in most records, active means well fitted curve in the direction sought with a large enough effect; inconclusive means small, poorly fitted or top-dose-only effect, or another doubt; inactive means no such curve, though single readings can be large; an effect the other way counts as inactive or inconclusive. Potency means the concentration at half of the fitted maximal effect.

SMILES | EPAC1 antagonist | EPAC2 agonist | EPAC1 ag | EPAC2 antagonist | USP1 inh
COc1ccc(CN2COc3ccc4c(C)cc(=O)oc4c3C2)cc1 | · | · | · | · | -12%
O=C(O)c1cc(-c2ccc(/C=C3/SC(=S)N(Cc4ccccc4)C3=O)o2)ccc1Cl | -1% | 23% | 10% | ? | 25µM*
Clc1cccc(-c2ccc3nccn3c2)c1Cl | -27% | 9% | 4% | ? | ·
COc1cc(Cl)cc2c1Sc1ccccc1/C2=C/CCN(C)C | -2% | 11% | 0% | -3% | -3%
O=C1c2cccc(NCCNCCO)c2C(=O)c2cccc(NCCNCCO)c21 | -22% | 8% | -1% | -12% | -8%
CCN(CC)S(=O)(=O)c1ccc(Cl)c(OC)c1 | -9% | 3% | 4% | 0%[57.1 µM] | 1%
CCCCn1c(=O)[nH]c2nc3cc(N)ccc3nc2c1=O | 78% | 100µM* | 100µM* | 117% | 28µM*
CC1CCCCN1C(=O)Cn1c(SCC(=O)N(C)c2ccccc2)nc2ccccc21 (stereo not given) | · | · | · | · | -15%
Cc1cc2c(C)nc(N/N=C/c3ccc(F)cc3)nc2o1 | 40µM* | 11% | -20% | 17% | -18%
CCCCN1C(=O)/C(=C/C=C2\Oc3ccccc3N2CC)SC1=S | -14% | 32µM* | ? | 30% | ?
CCC(=O)N(C1=C(NC)C(=O)c2ccccc2C1=O)C(C)C | -6% | 3% | 1% | -11% | ?
CCOc1ccc2noc3c2c1C(=O)c1ccccc1-3 | 4% | 8% | -11% | 4% | -18%
CN(N=Nc1ccc([N+](=O)[O-])cc1)c1ccccc1 | 79µM* | 100µM* | -793% | 347% | ?
O=C(O)c1ccc(NC2=C/C(=N/S(=O)(=O)c3cccs3)c3ccccc3C2=O)cc1 | 50µM* | 18% | -18% | ? | 5µM*
COc1ccccc1CNC(=O)C1CCN(C2=NS(=O)(=O)C(c3ccc(C)c(C)c3)=C2C)CC1 | · | · | · | · | -24%
CCOc1cc(CNc2ccc(O)cc2)ccc1OCc1ccc(Cl)cc1Cl | ? | 7% | 0% | 35µM* | 8.9µM*
Cc1ccc2nc(SCC(=O)N3N=C(c4cccs4)CC3c3ccc(F)cc3)nc(=O)n2c1 (stereo not given) | -4% | 7% | 1% | -11% | 2%
O=C(Nc1cccc(C(F)(F)F)c1)c1ccc2nc(-c3ccco3)c(-c3ccco3)nc2c1 | 35µM* | -28% | -30% | ? | 28µM*
CCN(CC)S(=O)(=O)c1ccc2c(c1)c(=O)c(C(=O)NCc1ccccc1Cl)cn2C | · | · | · | · | -14%
CC(C)Cc1csc(NC(=O)c2ccc(F)cc2)c1C(=O)O | 35µM* | -2% | 5% | -1% | -25%
CCOc1ccc(C(=O)Nc2ccc3nc(Nc4cccc(C(F)(F)F)c4)cc(C)c3c2)cc1OCC | · | · | · | · | -28%
O=C(O)c1ccc(COc2ccccc2/C=C2/NC(=O)N(c3cccc(Cl)c3)C2=O)cc1 | ? | 20% | 89µM* | ? | 10%
CCOC(=O)CN1C(=O)S/C(=C/c2ccc(N3CCCCC3)o2)C1=O | 17% | 22% | 8% | 38% | ?
Cn1c(O)c(N=NC(=O)c2ccccc2O)c2ccccc21 | 32µM* | 3% | 2% | -16% | -15%
c1ccc2c(c1)oc1c(-c3ccc4nccn4c3)cccc12 | -4% | 18% | 15% | 10µM* | ·
SMILES | EPAC1 antagonist | EPAC2 agonist | EPAC1 ag | EPAC2 antagonist | USP1 inh
O=C(O)c1cccc(NC2=C(n3nnc4ccccc43)C(=O)c3ccccc3C2=O)c1 | -4% | 0% | -1% | -2% | 28µM*
Cc1ccc(/C=C2\SC(=S)N(Cc3ccccc3)C2=O)o1 | -14% | 8% | 3% | -1% | -26%
CCOC(=O)C1=C(c2ccccc2)N=c2s/c(=C\c3cc(OC)c(OC)c(OC)c3)c(=O)n2C1c1cccs1 (stereo not given) | -3% | 14% | 10% | -7% | 22µM*
O=C1NC(=S)SC1=Cc1ccccc1Cl | ? | 12% | -1% | 35µM* | -37%
COc1ccc(CC(=O)Nc2ccc(C(N)=O)cc2)cc1 | -21% | 14% | 6% | -1% | -5%
Cc1oc2c(c1C(=O)O)C(=O)c1ccccc1C2=O | -3% | 5% | -19% | 2% | 28µM*
CCOC(=O)c1ccc(NC(=O)CC2C(=O)N(c3ccccc3)C(=O)N2C2CCCCC2)cc1 (stereo not given) | · | · | · | · | -17%
CCOC(=O)/C(C#N)=C/C=C1/C=CC=CN1C | -5% | 9% | -8% | 3% | -16%
O=C(Nc1ccc(S(=O)(=O)Nc2nccs2)cc1)c1cc(-c2ccccn2)nc2ccccc12 | 71µM* | 2% | 17% | -12% | 5%
N#CC1=C2SCN(C3CCCCC3)CN2C(=O)CC1c1c(F)cccc1Cl (stereo not given) | · | · | · | · | 32µM*
CC1CC1c1ccc(/C=C(\C#N)C(=O)Nc2ccc(Cl)cc2)o1 (stereo not given) | 10% | 22% | 100µM* | -1% | -19%
C=CCN1C=CC(=C/C=C(/C#N)C(=O)OCC)C=C1 | -2% | 28% | 24% | 3% | 28µM*
N#C/C(=C\c1coc2ccc(O)cc2c1=O)C(=O)Nc1nc2ccccc2s1 | 114% | 32µM* | 89µM* | 110% | 25µM*
Cc1cc(NC(=O)NCc2ccc3c(c2)CCN3C(=O)c2ccccc2)ccc1Br | · | · | · | · | -5%
COc1cc(/C=C(\C#N)C(=O)c2ccc(O)c(O)c2)cc(I)c1O | ? | 12% | -4% | ? | 25µM*
CCc1cccc(C)c1NC(=O)c1cc(S(=O)(=O)N(Cc2ccc(C(=O)OC)cc2)Cc2ccc(OC)c(OC)c2)ccc1F | · | · | · | · | -18%
CN(C)c1ccc(-c2cc3ccccc3c(=O)o2)cc1 | 12% | 100µM* | -1% | 94% | -27%
COc1ccc(N2C(=O)C(CC(=O)Nc3ccc(Cl)cc3)N(Cc3ccc4c(c3)OCO4)C2=O)cc1 (stereo not given) | · | · | · | · | -11%
N#C/C(=C\c1coc2ccccc2c1=O)C(N)=S | -1% | 5% | -2% | 17% | -16%
Nn1cnnc1N/N=C/c1ccc(F)cc1 | -2% | -8% | -5% | 11% | ?
O=C1C=C(O)c2cccc(O)c2C1=O | -24% | -5% | -27% | 4% | 32µM*
Cc1cc(/C=C2\SC(=S)N(Cc3ccco3)C2=O)c(C)n1-c1cccnc1 | -7% | 100µM* | -12% | 51% | 55%
Cc1ccc(-n2ncc3c(NCc4ccccc4)ncnc32)cc1Cl | · | · | · | · | -12%
CN(C)c1ccc(C(=O)C=Cc2ccc([N+](=O)[O-])cc2)cc1 | 2% | 2% | 2% | -6% | ?
O=C1CC(c2ccccc2)Oc2cc(O)cc(O)c21 (stereo not given) | 1% | 8% | -18% | -21% | -11%
CCOc1cc(/C=C(\C#N)C(=O)Nc2cccc(C(=O)O)c2)cc(Br)c1OC(=O)c1ccc(OC)cc1 | ? | -2% | 9% | 50µM* | -22%
